PubChem BioAssay (Tox21)
Results filed as inconclusive are left out. Calls of active or inactive are those of the source. Unless noted, calls follow the shape of the dose curve; as a rule, active = well fitted curve in the direction sought with a large enough effect in the repeat runs; inconclusive = weak or mixed curves; inactive = no such curve, though single readings can be large; an effect the other way counts as inactive or inconclusive.

What was measured:
[1] = Human pregnane X receptor (PXR) small molecule agonists, qHTS cell viability counter screen (AID 1346977); also: nearly all actives have a fitted effect of over 50% in size; also: potency is read from the fitted curve at half-maximal effect
Procedure, shortened: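 Measures live-cell protease fluorescence (CellTiter-Fluor) in PXR-Luc HepG2 cells treated 24hr with compounds at 37C. Cells had 5hr to attach before pin transfer of DMSO solutions.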

[2] = Caspase-3/7 induction in HepG2 cells by small molecules, qHTS assay (AID 1346978); also: nearly all actives have a fitted effect of over 15% in size; also: potency is read from the fitted curve at half-maximal effect
Procedure, shortened: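 Caspase-3/7 induction was measured by Caspase-Glo 3/7 luminescence (30 min, room temperature) after a 17 hr compound exposure of wild-type HepG2 cells seeded at 2,000 per well and pre-incubated 5 hr.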

[3] = Caspase-3/7 induction in CHO-K1 cells by small molecules, qHTS cell viability counter screen (AID 1346979); also: nearly all actives have a fitted effect of over 35% in size; also: potency is read from the fitted curve at half-maximal effect
Procedure, shortened: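 In the same wells as the caspase read, viability of compound-treated wild-type CHO-K1 cells was assessed using CellTiter-Fluor, added after 16hr at 37C and measured by fluorescence following 1hr further incubation.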

[4] = Caspase-3/7 induction in CHO-K1 cells by small molecules, qHTS assay (AID 1346980); also: nearly all actives have a fitted effect of over 15% in size
Procedure, shortened: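 Luminescent Caspase-Glo 3/7 read (30min, room temperature) quantified apoptosis induction. Cells were wild-type CHO-K1, treated with compound for 17hr at 37 C and 5% CO2.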

[5] = Caspase-3/7 induction in HepG2 cells by small molecules, qHTS cell viability counter screen (AID 1346981); also: nearly all actives have a fitted effect of over 30% in size; also: potency is read from the fitted curve at half-maximal effect; as to activity change, negative = cytotoxicity: series mostly up to about 92 µM
Procedure, shortened: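 HepG2, WT, 2,000 cells/well; 5 hr pre-incubation 37 C/5% CO2; compound pin-transferred from DMSO; 16 hr exposure; CellTiter-Fluor, 1 hr; fluorescence read.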

[6] = biological target: Voltage-gated inwardly rectifying potassium channel KCNH2 (Homo sapiens) (UniProt Q12809); test: Human Ether-a-go-go-Related Gene (hERG) channel small molecule antagonists: fluorescence cell-based qHTS assay (AID 1671200); also: nearly all actives have a fitted effect of over 50% in size; also: potency is read from the fitted curve at half-maximal effect;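 as to activity change, negative = inhibition: hERG-expressing U2OS cells given a thallium stimulus after FluxOR II dye loading; series mostly up to about 77 µM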
Procedure, shortened: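 Quantitative HTS in hERG-U2OS cells: thallium entry through the channel reports activity, read as continuous 480/540 nm fluorescence over 2 min after stimulus addition.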

[7] = biological target: Acetylcholinesterase (Homo sapiens) (UniProt P22303); test: Acetylcholinesterase (AChE) small molecule antagonists: colormetric cell-based qHTS assay (AID 1347395; calls by dose curve; also: nearly all actives have a fitted effect of over 30% in size)
Procedure, shortened: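 Endogenous AChE of human neuroblastoma SH-SY5Y cells was measured with an Ellman-type DTNB/acetylthiocholine mix. Compound pretreatment lasted 30 min at 37 C; substrate reaction ran 90 min at 37 C.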

[8] = biological target: Acetylcholinesterase (Homo sapiens) (UniProt P22303); test: Acetylcholinesterase (AChE) small molecule antagonists: enzyme-based qHTS assay (AID 1347397; calls by dose curve; also: nearly all actives have a fitted effect of over 55% in size); conditions: Potency: AChE enzyme activity inhibition
Procedure, shortened: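 rhAChE 50 mU/mL (dispensed) + cpd or DMSO, 30 min RT; add DTNB/acetylthiocholine cocktail, 10 min RT; colorimetric thiocholine readout. qHTS, 1536-well format.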

[9] = biological target: Acetylcholinesterase (Homo sapiens) (UniProt P22303); test: Acetylcholinesterase (AChE) small molecule antagonists: fluorescence cell-based qHTS assay (AID 1347398; calls by dose curve; also: nearly all actives have a fitted effect of over 50% in size); conditions: Potency: AChE activity
Procedure, shortened: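 Read-out is Thiolite Green fluorescence at Ex/Em = 490/520 nm, formed by reaction with thiocholine released when cellular AChE in SH-SY5Y cells hydrolyzes acetylthiocholine. Compounds were preincubated 30 min at 37 C before substrate.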

[10] = biological target: Acetylcholinesterase (Homo sapiens) (UniProt P22303); test: Acetylcholinesterase (AChE) small molecule antagonists: enzyme-based qHTS assay with human liver microsomes (AID 1347399; calls by dose curve; also: nearly all actives have a fitted effect of over 60% in size); conditions: Potency: qHTS inhibition
Procedure, shortened: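 Recombinant human AChE (50 mU/mL in the enzyme mix) and human liver microsomes (0.25 mg/mL final) were preincubated with compound and NADPH (0.25 mg/mL final) for 30 min at 37 C. Acetylthiocholine/DTNB was then added; thiocholine was read colorimetrically after 10 min at room temperature.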

[11] = biological target: Cytochrome P450 2D6 (Homo sapiens) (UniProt P10635); test: Cytochrome P450 Family 2 Subfamily D Member 6 (CYP2D6) small molecule antagonists: luciferase reporter qHTS assay (AID 1671196); also: nearly all actives have a fitted effect of over 50% in size; also: potency is read from the fitted curve at half-maximal effect; as to activity change, negative = inhibition: series mostly up to about 120 µM
Procedure, shortened: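 Read-out is luminescence from luciferin formed by CYP2D6 turnover of a proluciferin substrate, recorded as relative luminescence units. Reactions ran 1 h at room temperature after NADPH regeneration solution was added.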

[12] = biological target: Cytochrome P450 2C19 (Homo sapiens) (UniProt P33261); test: Cytochrome P450 Family 2 Subfamily C Member 19 (CYP2C19) small molecule antagonists: luciferase reporter qHTS assay (AID 1671197); also: nearly all actives have a fitted effect of over 65% in size; also: potency is read from the fitted curve at half-maximal effect; as to activity change, negative = inhibition: series mostly up to about 120 µM
Procedure, shortened: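 First, compounds are pinned into enzyme-substrate mix and held 10 min at room temperature. Second, NADPH regeneration solution is added and plates incubate 1 h at 37C. Third, detection reagent is added and luminescence read after 20 min.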

[13] = biological target: Cytochrome P450 3A4 (Homo sapiens) (UniProt P08684); test: Cytochrome P450 Family 3 Subfamily A Member 4 (CYP3A4) small molecule antagonists: luciferase reporter qHTS assay (AID 1671201)
Procedure, shortened: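 Inhibition of CYP3A4 is measured as loss of light: the enzyme converts a proluciferin substrate to luciferin, detected luminescently. Reaction ran 1 h at room temperature with NADPH regeneration after a 10 min compound preincubation.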

[14] = biological target: Nuclear receptor subfamily 1 group I member 2 (Homo sapiens) (UniProt O75469); test: Human pregnane X receptor (PXR) small molecule agonists, qHTS assay (AID 1346982); also: nearly all actives have a fitted effect of over 35% in size
Procedure, shortened: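 Luciferase signal from ONE-Glo (30 min, room temperature) measured activation of hPXR-driven CYP3A4 reporter expression in PXR-Luc HepG2 cells treated with compounds for 24 hr at 37 C.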

[15] = biological target: Cytochrome P450 2C9 (Homo sapiens) (UniProt P11712); test: Cytochrome P450 Family 2 Subfamily C Member 9 (CYP2C9) small molecule antagonists: luciferase reporter qHTS assay (AID 1671198); also: nearly all actives have a fitted effect of over 50% in size; also: potency is read from the fitted curve at half-maximal effect; as to activity change, negative = inhibition: series mostly up to about 120 µM
Procedure, shortened: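 Enzyme-substrate mix preincubated with compound 10 min at room temperature; reaction started with NADPH regeneration solution, 1 h 37C. Luminescent luciferin product read after 20 min detection reagent.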

[16] = biological target: Cytochrome P450 1A2 (Homo sapiens) (UniProt P05177); test: Cytochrome P450 Family 1 Subfamily A Member 2 (CYP1A2) small molecule antagonists: luciferase reporter qHTS assay (AID 1671199)
Procedure, shortened: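 P450-Glo CYP1A2, 1536-well qHTS: enzyme/proluciferin substrate + cpd (DMSO), 10 min RT; NADPH regen, 1 h RT; detection reagent, 20 min; luminescence, RLU.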
% is scaled to controls: 0 for no effect and ±100 for the full control effect.

Chain of Cytochrome P450 2D6 (Homo sapiens) (P10635 whole entry, looked up): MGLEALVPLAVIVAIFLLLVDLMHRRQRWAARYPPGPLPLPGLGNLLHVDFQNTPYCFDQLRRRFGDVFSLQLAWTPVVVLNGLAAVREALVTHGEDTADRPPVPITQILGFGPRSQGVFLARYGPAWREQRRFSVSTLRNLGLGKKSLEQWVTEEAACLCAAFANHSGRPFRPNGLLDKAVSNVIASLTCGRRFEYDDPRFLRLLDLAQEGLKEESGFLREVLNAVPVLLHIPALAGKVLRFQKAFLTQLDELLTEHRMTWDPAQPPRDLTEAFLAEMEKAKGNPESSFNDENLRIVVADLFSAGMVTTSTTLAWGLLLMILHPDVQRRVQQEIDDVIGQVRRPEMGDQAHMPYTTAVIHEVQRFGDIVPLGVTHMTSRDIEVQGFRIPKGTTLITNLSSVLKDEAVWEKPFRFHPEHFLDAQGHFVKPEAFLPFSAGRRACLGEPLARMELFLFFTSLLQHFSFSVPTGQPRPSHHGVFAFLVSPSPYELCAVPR
Chain of Cytochrome P450 3A4 (Homo sapiens) (P08684 whole entry, looked up): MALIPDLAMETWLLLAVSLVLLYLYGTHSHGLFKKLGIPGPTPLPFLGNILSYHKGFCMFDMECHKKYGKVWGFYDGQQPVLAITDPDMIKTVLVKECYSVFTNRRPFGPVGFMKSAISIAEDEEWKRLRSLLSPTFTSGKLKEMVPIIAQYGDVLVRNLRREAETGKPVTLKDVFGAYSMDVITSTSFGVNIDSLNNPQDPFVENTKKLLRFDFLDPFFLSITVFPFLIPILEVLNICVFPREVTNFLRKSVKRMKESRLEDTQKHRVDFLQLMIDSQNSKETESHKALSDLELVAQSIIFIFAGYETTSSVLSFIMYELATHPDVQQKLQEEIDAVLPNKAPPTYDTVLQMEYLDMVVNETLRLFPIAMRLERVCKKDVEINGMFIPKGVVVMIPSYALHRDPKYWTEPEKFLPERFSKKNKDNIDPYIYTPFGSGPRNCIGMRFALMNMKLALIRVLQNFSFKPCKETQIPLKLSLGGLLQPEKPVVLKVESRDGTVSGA
Chain of Acetylcholinesterase (Homo sapiens) (P22303 whole entry, looked up): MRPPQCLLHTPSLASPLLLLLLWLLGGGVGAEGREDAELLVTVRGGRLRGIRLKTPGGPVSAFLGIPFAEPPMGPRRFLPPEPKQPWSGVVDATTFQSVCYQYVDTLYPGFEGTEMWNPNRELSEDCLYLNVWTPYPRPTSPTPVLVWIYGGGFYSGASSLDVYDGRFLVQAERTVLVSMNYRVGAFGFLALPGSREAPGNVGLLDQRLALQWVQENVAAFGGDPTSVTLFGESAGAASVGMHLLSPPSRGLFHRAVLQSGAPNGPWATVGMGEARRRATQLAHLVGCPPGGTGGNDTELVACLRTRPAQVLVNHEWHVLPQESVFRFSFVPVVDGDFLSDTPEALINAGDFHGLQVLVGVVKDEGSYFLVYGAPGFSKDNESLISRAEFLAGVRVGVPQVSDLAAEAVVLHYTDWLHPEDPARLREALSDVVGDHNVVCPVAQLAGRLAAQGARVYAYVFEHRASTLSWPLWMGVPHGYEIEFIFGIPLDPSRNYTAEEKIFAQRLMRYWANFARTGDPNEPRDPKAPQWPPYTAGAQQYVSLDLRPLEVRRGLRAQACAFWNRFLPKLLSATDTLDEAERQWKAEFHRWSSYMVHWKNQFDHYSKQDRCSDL
Chain of Cytochrome P450 2C19 (Homo sapiens) (P33261 whole entry, looked up): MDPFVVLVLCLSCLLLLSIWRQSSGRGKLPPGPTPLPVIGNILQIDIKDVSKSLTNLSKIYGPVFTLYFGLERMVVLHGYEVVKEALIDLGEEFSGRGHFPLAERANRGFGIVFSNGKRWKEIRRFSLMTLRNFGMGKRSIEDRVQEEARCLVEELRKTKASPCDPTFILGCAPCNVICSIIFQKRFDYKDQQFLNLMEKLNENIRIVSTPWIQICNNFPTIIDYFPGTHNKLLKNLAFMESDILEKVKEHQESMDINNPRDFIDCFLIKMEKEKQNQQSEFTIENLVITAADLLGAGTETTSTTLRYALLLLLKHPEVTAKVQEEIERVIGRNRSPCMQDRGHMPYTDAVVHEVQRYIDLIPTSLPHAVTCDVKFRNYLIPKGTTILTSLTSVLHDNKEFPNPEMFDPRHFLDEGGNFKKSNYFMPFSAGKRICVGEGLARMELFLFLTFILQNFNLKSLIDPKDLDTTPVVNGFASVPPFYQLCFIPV
Chain of Cytochrome P450 1A2 (Homo sapiens) (P05177 whole entry, looked up): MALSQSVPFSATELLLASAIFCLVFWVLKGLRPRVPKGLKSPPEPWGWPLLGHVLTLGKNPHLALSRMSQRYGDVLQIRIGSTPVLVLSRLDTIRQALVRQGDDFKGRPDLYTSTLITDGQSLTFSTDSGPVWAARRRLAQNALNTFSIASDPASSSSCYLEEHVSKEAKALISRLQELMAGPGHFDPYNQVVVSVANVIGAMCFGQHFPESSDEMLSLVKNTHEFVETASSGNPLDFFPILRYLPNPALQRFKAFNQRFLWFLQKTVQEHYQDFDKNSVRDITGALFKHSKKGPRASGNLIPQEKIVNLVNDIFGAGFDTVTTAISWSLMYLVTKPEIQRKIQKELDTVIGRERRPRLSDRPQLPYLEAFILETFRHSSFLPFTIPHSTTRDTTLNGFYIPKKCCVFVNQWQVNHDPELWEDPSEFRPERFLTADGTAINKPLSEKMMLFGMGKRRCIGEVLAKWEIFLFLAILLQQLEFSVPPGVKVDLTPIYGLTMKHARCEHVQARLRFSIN
Chain of Voltage-gated inwardly rectifying potassium channel KCNH2 (Homo sapiens) (Q12809 whole entry, looked up): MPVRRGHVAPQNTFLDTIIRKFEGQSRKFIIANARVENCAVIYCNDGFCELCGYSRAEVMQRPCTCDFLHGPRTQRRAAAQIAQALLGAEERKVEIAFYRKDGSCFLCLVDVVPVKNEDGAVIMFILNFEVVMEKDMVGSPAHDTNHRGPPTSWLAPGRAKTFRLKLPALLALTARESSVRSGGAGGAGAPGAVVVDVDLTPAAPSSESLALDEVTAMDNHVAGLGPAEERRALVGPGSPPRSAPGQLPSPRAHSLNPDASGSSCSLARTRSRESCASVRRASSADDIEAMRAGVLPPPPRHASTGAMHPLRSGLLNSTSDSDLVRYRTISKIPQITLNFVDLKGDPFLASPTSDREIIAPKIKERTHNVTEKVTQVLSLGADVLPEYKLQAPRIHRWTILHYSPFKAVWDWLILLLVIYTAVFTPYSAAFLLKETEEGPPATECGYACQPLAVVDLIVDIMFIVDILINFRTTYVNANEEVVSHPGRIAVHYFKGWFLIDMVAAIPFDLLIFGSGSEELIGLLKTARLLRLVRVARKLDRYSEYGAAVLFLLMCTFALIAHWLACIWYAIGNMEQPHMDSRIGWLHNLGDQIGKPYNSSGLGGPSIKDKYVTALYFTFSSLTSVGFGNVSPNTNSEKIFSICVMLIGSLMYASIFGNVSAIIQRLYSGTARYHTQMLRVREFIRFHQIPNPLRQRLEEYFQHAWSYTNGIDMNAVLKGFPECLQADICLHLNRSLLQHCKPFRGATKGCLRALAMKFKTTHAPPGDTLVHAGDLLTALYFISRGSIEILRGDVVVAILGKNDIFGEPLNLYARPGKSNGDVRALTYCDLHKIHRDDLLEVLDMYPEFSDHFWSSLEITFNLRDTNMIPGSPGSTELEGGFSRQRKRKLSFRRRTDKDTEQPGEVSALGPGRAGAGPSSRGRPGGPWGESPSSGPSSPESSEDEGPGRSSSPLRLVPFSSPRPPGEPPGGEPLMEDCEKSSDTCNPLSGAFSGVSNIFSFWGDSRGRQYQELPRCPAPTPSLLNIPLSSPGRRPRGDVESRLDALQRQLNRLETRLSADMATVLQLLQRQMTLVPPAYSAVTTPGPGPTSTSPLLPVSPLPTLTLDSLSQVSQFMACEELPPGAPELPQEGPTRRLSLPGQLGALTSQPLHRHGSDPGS
Chain of Cytochrome P450 2C9 (Homo sapiens) (P11712 whole entry, looked up): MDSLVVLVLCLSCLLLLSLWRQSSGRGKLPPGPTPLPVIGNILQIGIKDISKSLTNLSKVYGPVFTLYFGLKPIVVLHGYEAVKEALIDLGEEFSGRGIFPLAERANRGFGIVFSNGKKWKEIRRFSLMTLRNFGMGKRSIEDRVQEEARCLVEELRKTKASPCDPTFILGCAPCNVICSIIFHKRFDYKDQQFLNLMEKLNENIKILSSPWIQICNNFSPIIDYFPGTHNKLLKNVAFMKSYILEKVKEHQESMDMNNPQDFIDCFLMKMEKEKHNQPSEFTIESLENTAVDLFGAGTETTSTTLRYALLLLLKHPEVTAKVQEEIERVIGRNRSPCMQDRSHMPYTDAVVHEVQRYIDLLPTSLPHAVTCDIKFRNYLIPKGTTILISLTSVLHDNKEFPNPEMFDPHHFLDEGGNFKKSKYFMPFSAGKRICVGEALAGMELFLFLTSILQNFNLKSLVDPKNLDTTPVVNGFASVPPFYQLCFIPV
Chain of Nuclear receptor subfamily 1 group I member 2 (Homo sapiens) (O75469 whole entry, looked up): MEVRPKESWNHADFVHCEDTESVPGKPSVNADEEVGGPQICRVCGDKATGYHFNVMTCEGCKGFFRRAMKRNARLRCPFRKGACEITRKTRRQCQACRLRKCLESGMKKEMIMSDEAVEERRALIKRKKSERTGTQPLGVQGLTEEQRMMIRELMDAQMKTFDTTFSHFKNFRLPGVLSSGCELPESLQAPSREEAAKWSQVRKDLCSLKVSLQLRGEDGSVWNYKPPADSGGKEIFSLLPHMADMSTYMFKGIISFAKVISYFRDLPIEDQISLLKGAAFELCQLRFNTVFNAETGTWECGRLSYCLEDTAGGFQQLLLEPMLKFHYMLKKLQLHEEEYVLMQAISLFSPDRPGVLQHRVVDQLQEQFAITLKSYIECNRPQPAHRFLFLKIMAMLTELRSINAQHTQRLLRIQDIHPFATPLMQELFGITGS

[Cl-].[Cl-].[Cl-].[Yb+3]
inactive: Potency [1] | Potency [2] | Potency [3] | Potency [4] | Potency [5] | Potency [6]

CC(=O)[O-].CC(=O)[O-].CC(=O)[O-].[Sb+3]
inactive: activity change, negative = cytotoxicity [1] 2.16% [at 3.27 µM] | caspase activation [2] 1.01% [at 3.27 µM] | activity change, negative = cytotoxicity [3] 4.75% [at 3.27 µM] | caspase-3/7 activation [4] -0.0038% [at 3.27 µM] | activity change, negative = cytotoxicity [5] -0.0636% [at 3.27 µM] | activity change, negative = inhibition [6] 0.0833% [at 2.72 µM]

CSSC
inactive: Potency [1] | Potency [3] | Potency [4] | Potency [5] | Potency [7] | Potency [8] | Potency [9] | Potency [10] | Potency [11] | Potency [6] | Potency [13]
active: Potency [2] 24.6 µM | Potency [12] 80.6 µM

CC1(C)C(C=C(Cl)Cl)C1C(=O)OC(C#N)c1ccc(F)c(Oc2ccccc2)c1 (stereo not given)
active: Potency [11] 28.3 µM | Potency [12] 10 µM | Potency [15] 3.17 µM
inactive: Potency [1] | Potency [2] | Potency [4] | Potency [5] | Potency [14] | Potency [7] | Potency [8] | Potency [9] | Potency [10] | Potency [16] | Potency [6] | Potency [13]

CNN
inactive: Potency [1] | Potency [2] | Potency [3] | Potency [4] | Potency [5] | Potency [7] | Potency [9] | Potency [10] | Potency [12] | Potency [15] | Potency [16] | Potency [6] | Potency [13]

CCC(OC(C)=O)C(CC(C)NC)(c1ccccc1)c1ccccc1 (stereo not given)
active: Potency [1] 27.5 µM | Potency [2] 69.2 µM | Potency [3] 69.2 µM | Potency [5] 69.2 µM | Potency [11] 14.3 µM | Potency [12] 32 µM | Potency [6] 8.78 µM
inactive: Potency [7] | Potency [8] | Potency [9] | Potency [10] | Potency [15] | Potency [16]

O.O.O.O.O.O.O.O=S(=O)([O-])[O-].[Co+2]
inactive: Potency [1] | Potency [2] | Potency [3] | Potency [4] | Potency [5] | Potency [6]

O=c1[nH]c(Cl)c(Cl)cc1Cl
active: Potency [15] 39.9 µM
inactive: Potency [1] | Potency [2] | Potency [3] | Potency [4] | Potency [5] | Potency [7] | Potency [8] | Potency [9] | Potency [10] | Potency [11] | Potency [12] | Potency [6] | Potency [13]

O=C(NC(=O)c1ccccc1Cl)Nc1ccc(OC(F)(F)F)cc1
inactive: Potency [1] | Potency [2] | Potency [3] | Potency [4] | Potency [5] | Potency [7] | Potency [8] | Potency [9] | Potency [10] | Potency [11] | Potency [12] | Potency [15] | Potency [6] | Potency [13]
